Reference: PubChem BioAssay (NCI)
The panel holds about 83,000 compounds, 20% with a hit somewhere; the sample as a whole holds those more often.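 Values shown are percent growth following 48 h exposure of cells in 96-well plates to a single concentration of compound; below 10 was considered active.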 Values without a mark were called inactive. Active and inactive are the calls of the source.

Each compound was assayed on MDA-MB-468 breast (assay: NCI-60 one-dose screen, 48 h (100 = growth as untreated, 0 = no growth, -100 = all killed)). Conditions: 10 µM unless noted.

For `CCN1CCC2(CC1)NC(=O)c1c(c3ccc(Cl)c(Cl)c3n1C)C2C#N` (stereo not given), the growth was -16.3% (active).
With `C=C1C(=O)O[C@H]2[C@H]1CC/C(COC(=O)c1cc3cc(OC)ccc3[nH]1)=C\CC[C@@]1(C)O[C@@H]21` the growth was -76.3% (active).
For `COC(=O)[C@H](Cc1cn(C)cn1)NC(=O)[C@H](Cc1c[nH]c2ccccc12)NC(=O)Nc1cc(C(F)(F)F)cc(C(F)(F)F)c1`, the growth was -75.7% [100 µM] (active).
`C=CCn1c(C)nc2cc(Nc3nc(Nc4ccc5nc(C)n(CC=C)c5c4)c4ccccc4n3)ccc21` was tested, and the growth was -85% (active).
`Cc1ccc(NC(=O)c2cc(/C=C/C(=O)NO)cc(C(F)(F)F)c2)cc1Nc1nccc(-c2cccnc2)n1` was tested, and the growth was -24.4% (active).
In the case of `COc1cc2c(c(OC)c1OC)-c1ccc(OC)c(=O)cc1[C@@H](NC(=O)CCl)CC2`, the growth is reported as -5.69% (active).
`COc1ccc(-n2c(-c3ccc(NC(=O)CCCl)cc3)nnc2-c2cc(OC)c(OC)c(OC)c2)cc1` was tested, and the growth was -11.1% (active).

Going from `O=C(/C=C/c1cccnc1)NCCCCC1CCCN(C(=O)c2ccccc2)C1` (stereo not given) to `NC(=O)C1CCCN(Cc2c[nH]c3ccccc23)C1` (stereo not given), the growth rises from 87.9% to 97.7%.

First: Cc1cc(=O)oc2cc(Oc3nc(-c4cccs4)cn4c(-c5cccs5)cnc34)ccc12
Second: Cc1nc(-c2cc3ccccc3oc2=O)ccc1C(=O)/C=C/c1ccccn1
The growth of the first is lower: 54.7% for the first, 60.5% for the second.

Compared with `C=CCc1cc(OC)c(O)c(OC)c1`, `COc1cc(OC)c2c(=O)c(O)c(-c3ccccc3)oc2c1` is lower in growth: 112% for the first, 75.5% for the second.

First: Cc1cc(N2CCCCC2)nc(N2CCN(CC(=O)Nc3ccc4c(ccn4Cc4ccccc4)c3)CC2)n1
Second: O=c1n(Cc2ccc3ccccc3c2)ccn1Cc1ccc2ccccc2c1
The growth of the first is lower: 37.6% for the first, 94.3% for the second.

Going from `O=C(C[n+]1ccccc1)c1ccc2ccccc2c1` to `NC(N)=N/N=C\c1cccc(OCc2ccccc2)c1`, the growth falls from 88.1% to 19.1%.

Compared with `CCCCCCCC1(C)NC(=O)NC1=O` (stereo not given), `CCOC(=O)C(CCN(C)C)c1ccccc1` (stereo not given) is lower in growth: 115% for the first, 101% for the second.

Compared with `Nc1ncnc2c1N=C(c1ccc(F)cc1)CC(c1cccc(Nc3ccnc4cc(Cl)ccc34)c1)N2` (stereo not given), `COc1ccc(-c2nsc3c2NC(=O)CC3c2ccc(Cl)cc2)cc1` (stereo not given) is lower in growth: 74.1% for the first, 58.7% for the second.

First: CC[C@@H](C)/C=C(C)/C=C/C(O)=C1\C(=O)N[C@@H](Cc2ccc(OC(=O)[C@@](OC)(c3ccccc3)C(F)(F)F)cc2)C1=O
Second: CCCCc1ccc(C(O)(CCN2CC3CCC(CC3)C2)c2ccccc2)cc1 (stereo not given)
The growth of the first is higher: 110% for the first, 97.4% for the second.

Compared with `c1ccc2[nH]c(-c3cc(-c4ccc5c(c4)OCO5)n[nH]3)nc2c1`, `N#Cc1c(-c2ccc(Cl)cc2)nc(N=Nc2c(O)[nH]c3ccc(Cl)cc23)nc1N1CCOCC1` is higher in growth: 51.2% for the first, 90.8% for the second.

Going from `Cc1c(Nc2nnc(SCC(=O)Nc3sc4c(c3C#N)CCCC4)s2)c(=O)n(-c2ccccc2)n1C` to `Cc1cc(C)c(S(=O)(=O)/N=c2/n(-c3ccccc3)nc3n2CCN3C2=NCCN2)c(C)c1`, the growth falls from 107% to 30%.

Going from `CCOC(=O)CN(c1sc(C)c(C)c1C(=O)OCC)S(=O)(=O)c1ccc(C)cc1` to `CCOC(=O)c1cn2ncnc(Oc3ccc(NC(=O)NCCN(CC)CC)c(Cl)c3)c2c1C`, the growth falls from 89.6% to 52.8%.

First: COc1cccc(-c2nc3occn3c2-c2ccnc(NCCNS(=O)(=O)c3ccc(C(F)(F)F)cc3)n2)c1
Second: CC(C)c1ccc(NCc2cn(-c3ccc(C(=O)O)cc3)nc2-c2cc(C(F)(F)F)cc(C(F)(F)F)c2)cc1
The growth of the first is lower: 77.4% for the first, 102% for the second.

Going from `COC1OC(C(COC(C)=O)OC(C)=O)C(OC(C)=O)C(OC(C)=O)C1OC(C)=O` (stereo not given) to `COc1cc(NC(=O)c2cccc(-c3cc(=O)c4c(O)c(OC)c(OC)cc4o3)c2)cc(OC)c1OC`, the growth falls from 109% to 59.9%.

Going from `Cc1cc(O)c(C2=NN(c3ccc(S(N)(=O)=O)cc3)C(c3ccc(N(C)C)cc3)C2)c(C)c1Cl` (stereo not given) to `CC(C)(c1ccccc1)c1cc(O)c(C(C)(C)c2ccccc2)cc1O`, the growth falls from 91.1% to 26.4%.

Going from `Cc1ccsc1/C=C/C1=NCCCN1C` to `CC(C)(C#N)N1CCN(c2ccccc2Cl)CC1`, the growth rises from 92.4% to 103%.

Going from `Cc1cc(C(=O)NOCCO)c(Nc2ccc(I)cc2F)n(C)c1=O` to `COc1cc(NCCN(CC(C)C)CC(C)C)c2ncc(C)cc2c1`, the growth falls from 114% to 11.7%.

Work on `Cc1ccc(C(=O)CC(=O)C(F)(F)C(F)(F)C(F)(F)F)s1` yielded a growth of 102%.
